According to PubChem BioAssay AID1159580 (chemical genetic matrix, 2015):
Several values for one entry are separate records, joined by “and”; a condition that tells them apart may be missing. Equal values may be shown once. The whole screen tested about 5,500 compounds, of which about 2,000 (36%) were called active. Inconclusive results (about 18%) are left out. Rule as the data show it: active = normalized growth mostly below about 0.91 (no sharp cut-off); inconclusive = no clear call, values can overlap the other calls; inactive = mostly above about 0.92. The list shows a part of the results.

Experiment: chemical genetic growth profiling, strain panel (AID 1159580);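 also: tested at 20 µM; growth read once vehicle control cultures reached saturation at 30 °C; 1 = growth at the plate median or of vehicle wells; lower values mean less growth of the strain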
Conditions: S. cerevisiae deletion strains, growth OD

Measured: normalized growth

CC(C)=CCCC1(C)C=Cc2c(O)c3c(c(CC=C(C)C)c2O1)OC12C(=CCCC1C(C)(C)O[C@@]2(C/C=C(\C)C(=O)O)C(=O)O)C3=O (some centres not stated)
active: locus YAL026C, strain drs2, stronger effect = lower value 0.813 | locus YAL030W, strain snc1, stronger effect = lower value 0.915 | locus YBL061C, strain skt5, stronger effect = lower value 0.918 | locus YBR009C, strain hhf1, stronger effect = lower value 0.86 | locus YBR023C, strain chs3, stronger effect = lower value 0.844 | locus YBR229C, strain ROT2, stronger effect = lower value 0.903 | locus YBR231C, strain swc5, stronger effect = lower value 0.861 | locus YCL011C, strain gbp2, stronger effect = lower value 0.887 | locus YCL029C, strain bik1, stronger effect = lower value 0.907 | locus YDL035C, strain GPR1, stronger effect = lower value 0.782 | locus YDL074C, strain BRE1, stronger effect = lower value 0.685 | locus YDL101C, strain DUN1, stronger effect = lower value 0.834 | locus YDL192W, strain arf1, stronger effect = lower value 0.766 | locus YDR101C, strain arx1, stronger effect = lower value 0.869 | locus YDR137W, strain rgp1, stronger effect = lower value 0.498 | locus YDR159W, strain sac3, stronger effect = lower value 0.694 | locus YDR162C, strain NBP2, stronger effect = lower value 0.377 | locus YDR297W, strain sur2, stronger effect = lower value 0.861 | locus YDR318W, strain mcm21, stronger effect = lower value 0.81 | locus YDR335W, strain msn5, stronger effect = lower value 0.881 | locus YDR388W, stronger effect = lower value 0.884 | locus YDR392W, strain spt3, stronger effect = lower value 0.283 | locus YDR502C, strain sam2, stronger effect = lower value 0.864 | locus YEL003W, strain gim4, stronger effect = lower value 0.907 | locus YEL061C, strain CIN8, stronger effect = lower value 0.89 | locus YER015W, strain faa2, stronger effect = lower value 0.84 | locus YER111C, strain swi4, stronger effect = lower value 0.91 | locus YER155C, strain BEM2 (second series), stronger effect = lower value 0.546 | locus YER155C, strain BEM2, stronger effect = lower value 0.879 | locus YER167W, strain BCK2, stronger effect = lower value 0.807 | locus YGL086W, strain mad1, stronger effect = lower value 0.851 | locus YGL173C, strain kem1, stronger effect = lower value 0.701 | locus YGL248W, strain PDE1, stronger effect = lower value 0.792 | locus YGL253W, strain hxk2, stronger effect = lower value 0.85 | locus YGR078C, strain PAC10, stronger effect = lower value 0.753 | locus YGR135W, strain pre9, stronger effect = lower value 0.863 | locus YHR027C, strain rpn1, stronger effect = lower value 0.814 | locus YHR129C, strain ARP1, stronger effect = lower value 0.808 | locus YHR142W, strain chs7, stronger effect = lower value 0.702 | locus YIL066C, strain RNR3, stronger effect = lower value 0.804 | locus YJL095W, strain BCK1 (second series), stronger effect = lower value 0.609 | locus YJL164C, strain tpk1, stronger effect = lower value 0.86 | locus YJL166W, strain qcr8, stronger effect = lower value 0.851 | locus YJL187C, strain SWE1 (second series), stronger effect = lower value 0.789 | locus YJR043C, strain POL32, stronger effect = lower value 0.822 | locus YKL160W, strain elf1, stronger effect = lower value 0.896 | locus YKR001C, strain vps1, stronger effect = lower value 0.739 | locus YLR027C, strain aat2, stronger effect = lower value 0.911 | locus YLR039C, strain RIC1, stronger effect = lower value 0.366 | locus YLR058C, strain SHM2, stronger effect = lower value 0.803 | locus YLR221C, strain rsa3, stronger effect = lower value 0.823 | locus YLR262C, strain YPT6 (second series), stronger effect = lower value 0.402 | locus YLR268W, strain sec22, stronger effect = lower value 0.772 | locus YLR320W, strain mms22, stronger effect = lower value 0.646 | locus YLR330W, strain CHS5, stronger effect = lower value 0.845 | locus YLR342W, strain FKS1 (second series), stronger effect = lower value 0.77 | locus YLR342W, strain FKS1, stronger effect = lower value 0.818 | locus YLR371W, strain rom2, stronger effect = lower value 0.738 | locus YLR418C, strain cdc73, stronger effect = lower value 0.509 | locus YML016C, strain PPZ1, stronger effect = lower value 0.907 | locus YML032C, strain rad52, stronger effect = lower value 0.828 | locus YMR058W, strain fet3, stronger effect = lower value 0.258 | locus YMR125W, strain sto1, stronger effect = lower value 0.848 | locus YMR205C, strain PFK2, stronger effect = lower value 0.812 | locus YMR223W, strain ubp8, stronger effect = lower value 0.825 | locus YMR231W, strain pep5, stronger effect = lower value 0.762 | locus YMR307W, strain GAS1, stronger effect = lower value 0.317 | locus YNL071W, strain lat1, stronger effect = lower value 0.463 | locus YNL128W, strain TEP1, stronger effect = lower value 0.797 | locus YNL153C, strain GIM3, stronger effect = lower value 0.847 | locus YNL209W, strain ssb2, stronger effect = lower value 0.783 | locus YNL233W, strain BNI4, stronger effect = lower value 0.823 | locus YNL307C, strain MCK1, stronger effect = lower value 0.437 | locus YNL322C, strain KRE1, stronger effect = lower value 0.923 | locus YNR052C, strain pop2, stronger effect = lower value 0.846 | locus YOL147C, strain pex11, stronger effect = lower value 0.867 | locus YOR061W, strain CKA2, stronger effect = lower value 0.831 | locus YOR069W, strain VPS5, stronger effect = lower value 0.847 | locus YOR106W, strain vam3, stronger effect = lower value 0.697 | locus YOR144C, strain elg1, stronger effect = lower value 0.888 | locus YOR184W, strain ser1, stronger effect = lower value 0.632 | locus YOR270C, strain vph1, stronger effect = lower value 0.517 | locus YPL051W, strain arl3, stronger effect = lower value 0.664 | locus YPL055C, strain LGE1, stronger effect = lower value 0.734 | locus YPR163C, strain tif3, stronger effect = lower value 0.524 | strain wtn01, stronger effect = lower value 0.817
0.263 (active) and 0.923 (inactive): locus YJL095W, strain BCK1, stronger effect = lower value
0.501 (active) and 0.921 (inactive): locus YHR030C, strain SLT2, stronger effect = lower value
inactive: locus YAL021C, strain ccr4, stronger effect = lower value 0.996 | locus YBR021W, strain FUR4, stronger effect = lower value 1.03 | locus YBR171W, strain sec66, stronger effect = lower value 1 | locus YBR279W, strain paf1, stronger effect = lower value 0.933 | locus YCL016C, strain dcc1, stronger effect = lower value 0.92 | locus YCL069W, strain vba3, stronger effect = lower value 0.941 | locus YCR088W, strain abp1, stronger effect = lower value 0.988 | locus YDL005C, strain med2, stronger effect = lower value 1.03 | locus YDL040C, strain nat1, stronger effect = lower value 0.999 | locus YDL185W, strain tfp1, stronger effect = lower value 0.964 | locus YDR001C, strain nth1, stronger effect = lower value 0.999 | locus YDR069C, strain doa4, stronger effect = lower value 0.923 | locus YDR195W, strain ref2 1.12 | locus YDR334W, strain swr1, stronger effect = lower value 0.991 | locus YEL037C, strain rad23, stronger effect = lower value 0.987 | locus YEL061C, strain CIN8 (second series), stronger effect = lower value 0.963 | locus YER016W, strain bim1, stronger effect = lower value 0.957 | locus YER110C, stronger effect = lower value 0.953 | locus YFR010W, strain ubp6, stronger effect = lower value 0.919 | locus YGL078C, strain dbp3, stronger effect = lower value 0.998 | locus YGL167C, strain pmr1, stronger effect = lower value 0.996 | locus YGL227W, strain vid30, stronger effect = lower value 1.04 | locus YGL240W, strain doc1, stronger effect = lower value 0.989 | locus YGR252W, strain gcn5, stronger effect = lower value 0.902 | locus YHR013C, strain ard1, stronger effect = lower value 0.96 | locus YHR079C, strain IRE1 (second series), stronger effect = lower value 0.979 | locus YHR079C, strain IRE1, stronger effect = lower value 0.94 | locus YHR094C, strain hxt1, stronger effect = lower value 0.973 | locus YHR200W, strain rpn10, stronger effect = lower value 0.952 | locus YIL073C, strain SPO22, stronger effect = lower value 0.873 | locus YIL125W, strain kgd1, stronger effect = lower value 0.961 | locus YIR030C, strain dcg1, stronger effect = lower value 0.942 | locus YJL092W, strain hpr5, stronger effect = lower value 0.949 | locus YJL115W, strain asf1, stronger effect = lower value 1.04 | locus YJL129C, strain trk1, stronger effect = lower value 0.973 | locus YJL134W, strain LCB3, stronger effect = lower value 0.929 | locus YJL154C, strain vps35, stronger effect = lower value 1.01 | locus YJL168C, strain set2, stronger effect = lower value 0.971 | locus YJR066W, strain TOR1, stronger effect = lower value 0.909 | locus YKL009W, strain mrt4, stronger effect = lower value 1.11 | locus YKL068W, stronger effect = lower value 0.981 | locus YKL085W, strain MDH1 (second series), stronger effect = lower value 0.968 | locus YKL085W, strain MDH1, stronger effect = lower value 0.968 | locus YKR026C, strain gcn3, stronger effect = lower value 1 | locus YKR091W, strain srl3, stronger effect = lower value 0.998 | locus YLL001W, strain dnm1, stronger effect = lower value 0.932 | locus YLL026W, stronger effect = lower value 0.985 | locus YLL041C, strain sdh2, stronger effect = lower value 0.992 | locus YLR102C, strain apc9, stronger effect = lower value 0.988 | locus YLR113W, strain HOG1, stronger effect = lower value 0.882 | locus YLR258W, strain gsy2, stronger effect = lower value 0.924 | locus YLR357W, strain rsc2, stronger effect = lower value 1.01 | locus YLR370C, strain arc18, stronger effect = lower value 0.988 | locus YLR384C, strain iki3, stronger effect = lower value 1.02 | locus YML120C, strain ndi1, stronger effect = lower value 0.964 | locus YML124C, strain tub3, stronger effect = lower value 0.948 | locus YMR078C, strain ctf18, stronger effect = lower value 0.973 | locus YMR129W, stronger effect = lower value 0.935 | locus YMR263W, strain SAP30, stronger effect = lower value 0.936 | locus YNL067W, strain RPL9B, stronger effect = lower value 0.917 | locus YNL183C, strain NPR1, stronger effect = lower value 0.895 | locus YNL248C, strain rpa49, stronger effect = lower value 0.935 | locus YNL250W, strain rad50, stronger effect = lower value 0.956 | locus YNL271C, strain bni1, stronger effect = lower value 0.947 | locus YNL298W, strain CLA4, stronger effect = lower value 0.963 | locus YNL322C, strain KRE1 (second series), stronger effect = lower value 1.04 | locus YNR049C, strain mso1, stronger effect = lower value 0.986 | locus YOL012C, strain htz1 0.267 | locus YOR001W, strain rrp6, stronger effect = lower value 0.901 | locus YOR070C, strain gyp1, stronger effect = lower value 0.931 | locus YOR080W, strain dia2, stronger effect = lower value 1.03 | locus YOR083W, strain WHI5, stronger effect = lower value 0.909 | locus YOR136W, strain idh2, stronger effect = lower value 0.94 | locus YOR231W, strain MKK1, stronger effect = lower value 0.942 | locus YOR265W, strain rbl2, stronger effect = lower value 0.945 | locus YOR290C, strain snf2, stronger effect = lower value 0.944 | locus YOR316C, strain cot1, stronger effect = lower value 0.979 | locus YPL078C, strain atp4, stronger effect = lower value 0.897 | locus YPL106C, strain sse1, stronger effect = lower value 0.993 | locus YPL240C, strain hsp82, stronger effect = lower value 0.955 | locus YPL256C, strain CLN2, stronger effect = lower value 0.893 | locus YPR119W, strain clb2, stronger effect = lower value 0.956 | locus YPR141C, strain kar3, stronger effect = lower value 0.962 | locus YPR167C, strain met16, stronger effect = lower value 0.939
